For experiment [1], the target named is Tyrosine-protein kinase receptor UFO (Homo sapiens) (UniProt P30530). The conditions noted are these: at 1 µM.
Experiment [2] has as its target Tyrosine-protein kinase Blk (Homo sapiens) (UniProt P51451). The conditions noted are these: at 0.1 µM.
For experiment [3] the target is unchanged. The conditions noted are these: at 1 µM.
Experiment [4] concerns the target T1, Cytoplasmic tyrosine-protein kinase BMX (Homo sapiens) (UniProt P51813).
T1 sequence (whole entry): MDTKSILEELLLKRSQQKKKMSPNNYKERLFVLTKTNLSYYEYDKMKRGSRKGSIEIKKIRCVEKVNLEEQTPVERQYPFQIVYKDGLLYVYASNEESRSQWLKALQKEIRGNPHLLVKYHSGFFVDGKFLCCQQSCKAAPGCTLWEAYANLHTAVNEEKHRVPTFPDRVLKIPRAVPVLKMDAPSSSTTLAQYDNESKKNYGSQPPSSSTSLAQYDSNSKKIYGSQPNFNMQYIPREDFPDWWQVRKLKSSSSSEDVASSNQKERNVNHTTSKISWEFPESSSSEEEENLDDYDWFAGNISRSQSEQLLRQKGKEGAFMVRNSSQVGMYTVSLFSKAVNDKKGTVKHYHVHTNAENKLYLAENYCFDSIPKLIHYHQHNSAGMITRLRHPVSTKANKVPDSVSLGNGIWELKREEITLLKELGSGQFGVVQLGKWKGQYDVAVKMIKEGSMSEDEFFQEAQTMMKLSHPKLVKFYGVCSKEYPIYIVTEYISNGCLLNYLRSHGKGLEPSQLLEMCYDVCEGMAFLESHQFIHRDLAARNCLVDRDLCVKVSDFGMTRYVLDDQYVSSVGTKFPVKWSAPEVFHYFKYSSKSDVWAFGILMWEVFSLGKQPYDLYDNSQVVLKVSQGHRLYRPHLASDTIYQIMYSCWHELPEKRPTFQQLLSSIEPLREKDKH
The conditions noted are these: at 0.1 µM.

Experiment [5] concerns the target T1, Cytoplasmic tyrosine-protein kinase BMX (Homo sapiens). The conditions noted are these: at 1 µM.
In experiment [6] the target is Protein-tyrosine kinase 6 (Homo sapiens) (UniProt Q13882). The conditions noted are these: at 0.1 µM.
Experiment [7] has the same target. The conditions noted are these: at 1 µM.
Experiment [8] deals with Tyrosine-protein kinase BTK (Homo sapiens) (UniProt Q06187). The conditions noted are these: at 0.1 µM.
Experiment [9] has the same target. The conditions noted are these: at 1 µM.
The target of experiment [10] is Tyrosine-protein kinase CSK (Homo sapiens) (UniProt P41240). The conditions noted are these: at 0.1 µM.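 Further: value given is the averaged percent inhibition of CSK kinase activity, from the GSK PKIS kinase inhibitor set screening panel.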

Among the data in ChEMBL document CHEMBL1961873, “Compounds: GSK PKIS; Assays: Nanosyn kinase panel” (2012) are inhibition values, retold here.

Chain of Tyrosine-protein kinase BTK (Homo sapiens) (Q06187 whole entry): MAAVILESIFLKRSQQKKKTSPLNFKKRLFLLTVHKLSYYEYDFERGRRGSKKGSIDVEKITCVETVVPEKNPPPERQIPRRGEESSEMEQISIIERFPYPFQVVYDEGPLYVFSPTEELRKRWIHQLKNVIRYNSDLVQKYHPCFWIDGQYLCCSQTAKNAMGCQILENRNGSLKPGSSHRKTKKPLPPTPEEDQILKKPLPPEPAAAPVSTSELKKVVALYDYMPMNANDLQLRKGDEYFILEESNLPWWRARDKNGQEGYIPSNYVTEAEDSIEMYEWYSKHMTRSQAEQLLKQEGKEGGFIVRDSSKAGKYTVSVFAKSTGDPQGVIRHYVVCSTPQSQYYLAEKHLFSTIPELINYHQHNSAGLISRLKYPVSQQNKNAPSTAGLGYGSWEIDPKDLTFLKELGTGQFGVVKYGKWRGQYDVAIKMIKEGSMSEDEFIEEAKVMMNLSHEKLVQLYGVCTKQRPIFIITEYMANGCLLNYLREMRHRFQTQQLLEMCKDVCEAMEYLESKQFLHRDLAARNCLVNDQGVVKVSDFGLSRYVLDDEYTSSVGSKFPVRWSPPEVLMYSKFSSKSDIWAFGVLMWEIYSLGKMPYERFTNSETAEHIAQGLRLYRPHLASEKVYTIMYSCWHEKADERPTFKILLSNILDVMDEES
Chain of Tyrosine-protein kinase receptor UFO (Homo sapiens) (P30530 whole entry): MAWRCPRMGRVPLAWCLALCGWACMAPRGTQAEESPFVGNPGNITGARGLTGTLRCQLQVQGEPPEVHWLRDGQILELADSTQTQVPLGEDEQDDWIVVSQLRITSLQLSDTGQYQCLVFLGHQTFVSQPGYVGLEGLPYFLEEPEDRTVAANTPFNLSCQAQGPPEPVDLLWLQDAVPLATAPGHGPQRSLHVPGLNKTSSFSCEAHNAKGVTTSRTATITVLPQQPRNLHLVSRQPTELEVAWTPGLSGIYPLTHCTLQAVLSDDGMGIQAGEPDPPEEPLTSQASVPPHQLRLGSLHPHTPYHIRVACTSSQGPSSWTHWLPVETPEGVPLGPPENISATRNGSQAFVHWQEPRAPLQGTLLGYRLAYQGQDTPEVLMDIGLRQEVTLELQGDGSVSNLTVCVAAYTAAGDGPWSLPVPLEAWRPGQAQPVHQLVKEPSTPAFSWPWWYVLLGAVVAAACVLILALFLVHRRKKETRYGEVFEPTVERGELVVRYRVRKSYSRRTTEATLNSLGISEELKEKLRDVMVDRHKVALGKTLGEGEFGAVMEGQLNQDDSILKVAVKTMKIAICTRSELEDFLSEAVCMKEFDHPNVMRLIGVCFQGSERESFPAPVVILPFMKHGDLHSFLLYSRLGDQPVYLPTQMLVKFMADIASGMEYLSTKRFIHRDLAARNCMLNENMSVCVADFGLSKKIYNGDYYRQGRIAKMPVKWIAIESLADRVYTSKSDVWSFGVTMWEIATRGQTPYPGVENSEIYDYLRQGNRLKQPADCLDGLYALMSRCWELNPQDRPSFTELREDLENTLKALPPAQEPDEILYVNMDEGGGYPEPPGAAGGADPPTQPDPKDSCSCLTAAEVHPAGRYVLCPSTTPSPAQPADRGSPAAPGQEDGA
Chain of Protein-tyrosine kinase 6 (Homo sapiens) (Q13882 whole entry, looked up): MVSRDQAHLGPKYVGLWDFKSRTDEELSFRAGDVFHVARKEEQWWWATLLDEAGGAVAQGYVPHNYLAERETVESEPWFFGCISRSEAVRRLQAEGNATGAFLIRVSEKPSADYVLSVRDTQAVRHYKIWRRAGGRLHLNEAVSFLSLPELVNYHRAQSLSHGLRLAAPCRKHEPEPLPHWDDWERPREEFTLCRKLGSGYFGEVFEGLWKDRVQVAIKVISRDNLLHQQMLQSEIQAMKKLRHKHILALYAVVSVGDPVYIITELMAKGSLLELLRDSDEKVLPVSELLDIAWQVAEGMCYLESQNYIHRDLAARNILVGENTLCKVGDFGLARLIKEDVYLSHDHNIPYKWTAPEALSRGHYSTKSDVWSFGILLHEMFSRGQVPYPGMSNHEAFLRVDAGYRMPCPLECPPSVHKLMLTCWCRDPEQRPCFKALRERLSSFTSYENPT
Chain of Tyrosine-protein kinase CSK (Homo sapiens) (P41240 2-450 limits assumed): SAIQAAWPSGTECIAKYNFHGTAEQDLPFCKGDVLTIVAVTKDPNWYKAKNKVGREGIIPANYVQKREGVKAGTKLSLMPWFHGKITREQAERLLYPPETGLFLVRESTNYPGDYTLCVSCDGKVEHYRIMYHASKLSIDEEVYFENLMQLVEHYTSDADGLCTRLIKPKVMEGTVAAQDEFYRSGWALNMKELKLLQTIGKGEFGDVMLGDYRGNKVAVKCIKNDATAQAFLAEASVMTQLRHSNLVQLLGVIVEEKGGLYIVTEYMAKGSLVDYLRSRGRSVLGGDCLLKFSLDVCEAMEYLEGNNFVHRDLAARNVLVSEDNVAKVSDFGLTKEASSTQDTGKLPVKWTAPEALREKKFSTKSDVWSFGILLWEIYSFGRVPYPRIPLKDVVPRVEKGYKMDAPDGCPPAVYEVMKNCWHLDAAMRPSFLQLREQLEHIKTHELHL
Chain of Tyrosine-protein kinase Blk (Homo sapiens) (P51451 2-505 limits assumed): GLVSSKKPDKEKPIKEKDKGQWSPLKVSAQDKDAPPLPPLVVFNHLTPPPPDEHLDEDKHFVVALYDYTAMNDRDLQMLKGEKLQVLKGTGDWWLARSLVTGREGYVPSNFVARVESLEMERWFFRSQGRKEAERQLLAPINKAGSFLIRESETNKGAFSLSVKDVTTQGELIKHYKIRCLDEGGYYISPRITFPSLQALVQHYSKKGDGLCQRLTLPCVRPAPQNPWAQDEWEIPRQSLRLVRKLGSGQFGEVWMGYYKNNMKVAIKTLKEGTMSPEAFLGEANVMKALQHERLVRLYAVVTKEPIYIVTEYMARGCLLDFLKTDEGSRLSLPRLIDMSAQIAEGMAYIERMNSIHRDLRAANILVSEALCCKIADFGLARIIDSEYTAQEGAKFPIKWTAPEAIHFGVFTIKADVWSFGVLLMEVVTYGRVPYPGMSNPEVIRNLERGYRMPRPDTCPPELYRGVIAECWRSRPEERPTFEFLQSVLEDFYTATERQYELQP

Turning to `CCn1c(-c2nonc2N)nc2cncc(C(=O)N3CCNCC3)c21`, the inhibition in experiment [1] was -9.66%; in experiment [2] it was 2.72%; in experiment [3], 4.31%; in [4], 6.75%; in [5] it was 8.89%; in experiment [6], 4.01%. The inhibition was 5.31% in experiment [7], -1.34% in experiment [8], 1.16% in [9] and 4.39% in experiment [10].

Take `CCn1c(-c2nonc2N)nc2c(C#CC(C)(C)O)nc(CN3CCCC3)cc21`: the inhibition is 1.53% in experiment [1]; -0.49% in experiment [2]; 0.66% in [3]; 2.82% in experiment [4]; -1.55% in experiment [5]; -2.67% in experiment [6]. Moreover, the inhibition was -1.74% in experiment [7], -1.44% in experiment [8], -1.15% in [9] and -0.07% in experiment [10].

Consider `Nc1ncnc2occ(-c3ccc(NC(=O)Nc4cc(C(F)(F)F)cc(C(F)(F)F)c4)cc3)c12`, for which the inhibition was 22.1% in [1]; 2.66% in experiment [2]; 36.5% in experiment [3]; 4.42% in [4]; 49.9% in [5]; 1.52% in [6]. The inhibition was determined as 2.35% in experiment [7], 2.44% in [8], 9.01% in [9] and 3.53% in [10].

With `NC(=O)c1cccc(Nc2nccc(Nc3cccc4[nH]ncc34)n2)c1`, the inhibition turned out to be 7.82% in experiment [1]; 9.56% in experiment [2]; 66.3% in experiment [3]; 21.6% in experiment [4]; 73.8% in experiment [5]; 68.6% in experiment [6]. In addition, the inhibition in experiment [7] is 99.7%; in [8], 3.23%; in [9], 19.9%; in experiment [10], -2.2%.

`COc1ccc(-c2ccncc2)cc1C(N)=O`: the inhibition in experiment [1] was -7.29%; in experiment [2] it was 3.55%; in [3] it was 3.47%; in experiment [4], 3.29%; in experiment [5], 5.58%; in [6] it was 3.09%. In addition, the inhibition in experiment [7] was 3.57%; in experiment [8], -1.01%; in experiment [9] it was -0.13%; in experiment [10], 2.75%.

Turning to `COc1cc2ncn(-c3cc(OCc4ccccc4C(F)(F)F)c(C(N)=O)s3)c2cc1OC`, the inhibition in [1] is -1.95%; in experiment [2] it was 1.67%; in [3], 17.8%; in [4] it was 4.67%; in [5], 8.1%; in experiment [6] it was 3.25%. In addition, the inhibition in experiment [7] was 5.16%; in experiment [8] it was -3.7%; in experiment [9] it was -1.82%; in [10], 3.11%.

In the case of `NC(=O)c1ccc(-c2nc(-c3ccccn3)c(-c3ccc4c(c3)OCO4)[nH]2)cc1`, the inhibition in [1] is -1.2%; in [2] it was 1.51%; in experiment [3], 3.67%; in experiment [4] it was 6%; in [5], 2.22%; in experiment [6], 1.72%. Also, the inhibition in experiment [7] is 1.4%; in [8], -0.29%; in experiment [9], 0.83%; in [10] it was 5.75%.

As for `COc1cc2ncn(-c3cc(O[C@@H](C)c4ccccc4Cl)c(C(N)=O)s3)c2cc1OC`, the inhibition in experiment [1] is -5.82%; in experiment [2], 11.1%; in [3], 51.2%; in experiment [4] it was 2.71%; in experiment [5] it was 6.64%; in experiment [6] it was -0.13%. Besides, the inhibition in [7] was 7.91%; in experiment [8], -0.58%; in experiment [9] it was 1.4%; in [10], 1.7%.

`COC(=O)Nc1nc2cc(Oc3ccc(NC(=O)Nc4cccc(C(=O)O)c4)cc3)ccc2[nH]1`: the inhibition in experiment [1] was -0.32%; in experiment [2], -1.59%; in experiment [3] it was 0.01%; in [4], 0.22%; in experiment [5], 0.47%; in experiment [6], 0.95%. Moreover, the inhibition was -0.37% in experiment [7], -1.95% in [8], -2.57% in [9] and 2.42% in experiment [10].

For the molecule `COc1cc(C=NNc2ncnc3c2cnn3-c2ccccc2)ccc1O`, the inhibition in experiment [1] amounted to 10.6%; in experiment [2], 10.3%; in [3] it was 65.5%; in experiment [4] it was 3.92%; in [5], 21.9%; in experiment [6], 2.93%. Also, the inhibition in experiment [7] is 14.2%; in experiment [8], 1.25%; in experiment [9], 2.34%; in experiment [10], 4.22%.

Regarding `Cc1ccc(C(=O)NC2CCCCC2)cc1-c1ccc(C(=O)NCC2CC2)cc1`, the inhibition in experiment [1] stood at 3.11%; in [2], 2.04%; in experiment [3], 3.76%; in experiment [4] it was 2.45%; in experiment [5] it was 4.53%; in [6], 1.79%. Further, the inhibition in experiment [7] was 3.75%; in experiment [8], 1.78%; in experiment [9], 3.37%; in [10] it was 2.72%.

Take `COC(=O)Nc1nc2cc(Oc3cccc(NC(=O)Nc4cc(C(F)(F)F)ccc4F)c3)ccc2[nH]1`: the inhibition in [1] is 1.25%; in [2], -0.47%; in experiment [3], 1.35%; in [4] it was 1.84%; in experiment [5] it was -1.52%; in [6], -1.63%. Besides, the inhibition in experiment [7] is -2.33%; in experiment [8], -0.22%; in experiment [9] it was -0.18%; in [10] it was -2.03%.

With `Cc1nnc(-c2ccc(C)c(-c3ccc(C(=O)Nc4cccc(C#N)c4)cc3)c2)o1`, the inhibition in experiment [2] is 2.41%; in experiment [3] it was 3.76%; in experiment [4], 4.54%; in experiment [5] it was 2.78%; in experiment [6] it was 2.27%; in [7], 2.95%. Also, the inhibition is -0.22% in experiment [8], 1.88% in experiment [9] and 0.99% in [10].

Turning to `COc1cc2ncn(-c3cc(O[C@H](C)c4ccccc4Cl)c(C(N)=O)s3)c2cc1OC`, the inhibition is 8.37% in experiment [1]; 5.28% in experiment [2]; 23.4% in experiment [3]; 2.09% in experiment [4]; 9.76% in [5]; -0.56% in [6]. For the same molecule, the inhibition in experiment [7] was found to be 3.6%; in experiment [8], 1.78%; in experiment [9], 6.48%; in experiment [10], 4.29%.

Regarding `CNC(=O)c1cncc(/C=C/c2c(Cl)cccc2Cl)c1`, the inhibition in experiment [1] is -1.76%; in experiment [2] it was -1.91%; in [3], 5.69%; in experiment [4], 4.95%; in experiment [5] it was 22.8%; in experiment [6], 13.5%. Moreover, the inhibition in [7] was 56%; in experiment [8], -3.87%; in experiment [9], 0.37%; in [10] it was 0.49%.

For `[O-][S+]1CCN(Cc2ccc(-c3ccc4ncnc(Nc5ccc(OCc6ccccc6)c(F)c5)c4c3)o2)CC1`, the inhibition in experiment [1] was -2.42%; in experiment [2], 1.92%; in [3], 5.97%; in experiment [4], 4.65%; in experiment [5], 5.88%; in experiment [6], 0.34%. The inhibition in experiment [7] worked out at 6.21%; in experiment [8], 1.11%; in experiment [9], 1.74%; in experiment [10], 3.39%.

Take `COc1ccc2cc(-c3c(-c4ccncc4)nc(-c4ccc([S+](C)[O-])cc4)n3C)ccc2c1` (centres undefined): the inhibition in [1] was -3.32%; in experiment [2], 1.88%; in experiment [3], 6.67%; in [4], 4.9%; in [5] it was 3.64%; in experiment [6] it was 8.25%. The inhibition was 42% in [7], 0.83% in [8], 1.4% in [9] and 1.52% in experiment [10].
